Sampled rows, rich in hits. Any-hit rate of the full collection: about 18%.
PLK1 PBD inh: inhibitors of human PLK1 polo-box domain binding; P53350; hit rate 2.8% among 360,000; Plk1 PBD binding of FITC phosphopeptide, fluorescence polarization; Potency, µM, without a hit: max response, negative = inhibition, usual class: inhibitors; further: series mostly up to about 57 µM; nearly all actives have a fitted effect of over 65% in size
KAT2A inh: GCN5L2 (KAT2A) acetyltransferase inhibition; GCN5L2 HAT assay, ThioGlo1 CoA-SH fluorescence; Potency, µM (titrated, usually from 58.9 µM), for the others: top-dose activity change, negative = inhibition, hits mostly inhibitors; hit rate 0.21% among 390,000
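Compounds, pin-transferred from DMSO stocks, meet 20nM GCN5L2 for 15 min before the reaction begins with H3(1-25) peptide (75uM) and acetyl-CoA (70uM). Thiol-reactive ThioGlo1 reports CoA release over 20 min at room temperature.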
TDP1 cell noCPT: qHTS for Inhibitors of human tyrosyl-DNA phosphodiesterase 1 (TDP1): qHTS in cells in absence of CPT; DT40 Tdp1-/- hTDP1 cells, no CPT, ATP luminescence, 48 h; Potency, µM (highest dose often 46.2 µM), inactives show at the highest dose activity change, negative = growth inhibition, most hits filed as inhibitors; hit rate 15% among 420,000; AID 686978, 2013; further: nearly all actives have a fitted effect of over 55% in size
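No-CPT arm: Tdp1-/-;hTDP1 DT40 cells (400/well) plus compounds, incubated ≥48 hr at 37 °C. Readout CellTiter-Glo luminescence.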
TDP1 inh: TDP1 (human) enzyme inhibition; hit rate 0.28% among 350,000; recombinant TDP1, AlphaScreen DNA substrate cleavage; Potency, µM (top dose mostly 130 µM), inactives show top-dose activity change, negative = inhibition, hits mostly inhibitors; Q9NUW8; further: nearly all actives have a fitted effect of over 40% in size
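Steps: enzyme plus compound, 15 min RT; add biotin/phosphotyrosine-FITC oligonucleotide (15 nM final), react 5 min; add donor/acceptor beads (10 ug/ml final), 10 min; read AlphaScreen. Tdp1 at 1 nM final.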
TDP1 cell CPT: DT40-hTDP1 cell growth loss with CPT; chicken DT40 Tdp1-/-;hTDP1 cells + 20 nM CPT, ATP luminescence, 48 h; Potency, µM (doses to about 46.2 µM), for inactives: at the top dose activity change, negative = growth inhibition, usual class: inhibitors; hit rate 12% among 420,000; AID 686979; further: nearly all actives have a fitted effect of over 55% in size
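Chicken DT40 Tdp1-/- cells stably complemented with human TDP1 were seeded at 400 cells/well in medium containing 20 nM camptothecin, exposed to pin-transferred compounds, and grown at 37 °C for at least 48 hr. Viability was read as ATP luminescence.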
VDR inhibitor: vitamin D3 receptor (human) inhibition; P11473; VDR-SRC2-3 peptide fluorescence polarization, 2 h; Potency, µM, for inactives: max response, negative = inhibition, hits mostly inhibitors; hit rate 0.93% among 400,000; AID 504847
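Reagent solutions, kept cold and dark, are dispensed first; compounds are then pinned in at 23 nl, plates briefly spun, and incubated 2 h at ambient temperature. Inhibition of VDR–SRC2-3 peptide binding is read by fluorescence polarization.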
Starred values were filed as active, the others as inactive; ? = inconclusive; · = no result given; [ ] = dose if it differs, or a comment. The call rests on the fitted dose curve; in most records, active means well fitted curve in the direction sought with a large enough effect; inconclusive means small, poorly fitted or top-dose-only effect, or another doubt; inactive means no such curve, though single readings can be large; an effect the other way counts as inactive or inconclusive. On the % scale 0 is the no-effect control and ±100 the full control effect; potency means the concentration at half of the fitted maximal effect.

SMILES	PLK1 PBD inh	KAT2A inh	TDP1 cell noCPT	TDP1 inh	TDP1 cell CPT	VDR inhibitor
CC(CC(=O)NCc1ccc(Cl)cc1Cl)CC1=NS(=O)(=O)c2ccccc2N1 (stereo unspecified)	·	-2%	?	1%	?	-3%
O=C(COC(=O)CN1C(=O)C2CC=CCC2C1=O)Nc1cccc([N+](=O)[O-])c1 (stereo unspecified)	0%	·	-17%	·	-23%	·
CCOc1ccc(-c2c[n+]3c(n2-c2ccccc2)CCCCC3)cc1	-1%	0%	0.0073µM*	4%	0.082µM*	6%
N#CCCn1c(=O)c(CCc2ccccc2)nc2cnc(N3CCOCC3)nc21	·	-10%	-2%	·	-3%	4%
O=c1c(S(=O)(=O)c2ccccc2)cn(Cc2ccccc2)c2cc(N3CCOCC3)c(F)cc12	·	-11%	?	-2%	21µM*	2%
CCCCNC(=O)[C@@H]1CC=C[C@@H]2CCN(Cc3ccc(Cl)c(Cl)c3)C(=O)[C@@H]21	-7%	·	8.9µM*	·	11µM*	0%
O=C(O)CSc1nnc2c(n1)[nH]c1ccccc12	24µM*	-9%	4%	-14%	1%	-18%
Cc1ccc2nc(-c3ccc(Cl)cc3)c(Cc3ccccn3)n2c1	-17%	·	16µM*	·	18µM*	·
O=C(Cl)CCCCCCCC(=O)Cl	·	37%	·	11%	·	-1%
O=C(NC1CCCC1)c1ccc2c(c1)N(Cc1ccccc1F)C(=O)c1ccccc1S2	·	-2%	15µM*	3%	?	19%
Cc1cccc(NC(=O)CS(=O)CC(=O)Nc2cnc3ccccc3c2)c1C (stereo unspecified)	-16%	-3%	-19%	5%	1%	11%
CCN(CC)S(=O)(=O)c1ccc(/C=C/C(=O)O)cc1	-3%	-7%	-1%	11%	0%	2%
COc1ccccc1C(=O)Nc1ccc(NC(=O)c2cccs2)cc1	·	-4%	?	0%[12.3 µM]	?	-24%
CCc1ccc(Nc2ccc(C(N)=O)cc2[N+](=O)[O-])cc1	-22%	2%	23µM*	7%	?	10%
O=C(Nc1cccc2ccccc12)N1CC=C(c2ccccc2)CC1	1%	-2%[0.501 µM]	?	5%	?	-9%
COc1ccc(/C=N/Nc2ncnc3c2[nH]c2ccccc23)c(OC)c1OC	-7%	-5%	-29%	-12%	-15%	-5%
CCN(CC)S(=O)(=O)c1ccc2c(c1)c(=O)c(C(=O)NCc1ccc(Cl)cc1)cn2C	·	-5%	9.2µM*	2%	10µM*	-23%
CCCNc1nc(Nc2ccc(C)c(Cl)c2)c2cnn(C)c2n1	-1%	-11%	23µM*	·	16µM*	0%
Cc1cccc(NC(=O)Cc2nc(-c3c[nH]c(C(=O)N4CCCC4)c3)cs2)c1	-23%	-13%	?	2%	?	-1%
Cc1ccccc1C(=O)Nc1cccc(C(=O)OCc2cc(=O)n3nc(C4CC4)sc3n2)c1	·	-2%	?	-4%	?	11%
CC1(C)Cc2ccccc2C2CC(O)C(=O)N21 (stereo unspecified)	-17%	-4%	?	6%	15µM*	-6%
CC(=O)c1ccc(NC(=O)CSc2nnc3ccc(-c4ccc(Cl)cc4)nn23)cc1	·	3%	-11%	3%	-12%	-1%
CSCCC(NS(=O)(=O)c1ccc(Cl)cc1)C(=O)OCc1c(Cl)cccc1Cl (stereo unspecified)	-8%	-12%	21µM*	3%	?	-28%

Source: PubChem BioAssay (National Center for Advancing Translational Sciences (NCATS))
